The source of these data is PubChem BioAssay AID1345085 (National Center for Advancing Translational Sciences (NCATS), 2018).

Records with an inconclusive call do not appear. Where a call stands in place of a potency, no number is given. The source made the active and inactive calls. Calls come from the whole dose curve; as a rule, active = well fitted cell-killing curve with a large enough effect; inconclusive = small, poorly fitted or top-dose-only effect, or effect the other way; inactive = no such curve, though single readings can be large or run the other way.
Potency is the fitted concentration of half-maximal effect.

The test system of the assay is SW626. The assay is described as follows: Confirmatory qHTS for gynecologic anti-cancer compounds from libraries of approved drugs and bioactive compounds. Note: nearly all actives have a fitted effect of over 55% in size. The following applies: gynecologic cancer cell panel viability, ATPlite luminescence, 48 h; series mostly up to 57.6 µM. Summed up: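 1,000 cells/well; 16 h pre-incubation 37 C, 5% CO2; pin-transferred cpd in DMSO, 11 conc (1:3), 57.5 uM–0.977 nM; 48 h; ATPlite, 15 min RT; luminescence → IC50.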
(In general: Quantitative high-throughput screening tests each substance at several concentrations.)
As for `CC1=C(CO)C(=O)O[C@@H]([C@@H](C)[C@H]2CC[C@H]3[C@@H]4C[C@H]5O[C@]56[C@@H](O)C=CC(=O)[C@]6(C)[C@H]4CC[C@]23C)C1`, the Potency is 5.3 µM (active).

In the case of `CS(=O)(=O)c1ccc(-c2cnc(N)c(C(=O)Nc3ccccc3)n2)cc1`, the Potency entry was “inactive”.

In the case of `Cc1nc(Nc2n[nH]c3c2CN(C(=O)NC(CN(C)C)c2ccccc2)C3(C)C)c2sccc2n1` (stereo unspecified), the Potency entry is “inactive”.

In the case of `CN[C@@H](C)C(=O)N[C@H]1CN(C(=O)CC(C)C)CC[C@H]2CC[C@@H](C(=O)NC(c3ccccc3)c3ccccc3)N2C1=O`, the Potency entry is “inactive”.

As to `NS(=O)(=O)c1ccc(Nc2nc(OCC3CCCCC3)c3[nH]cnc3n2)cc1`, the Potency result was “inactive”.

Regarding `CC(C)c1nn(-c2c(Cl)cccc2Cl)c2nc(Cc3ccc(OCCO)cc3)[nH]c(=O)c12`, the Potency entry is “inactive”.

For the molecule `COc1ccc2cc3[n+](cc2c1OC)CCc1cc2c(cc1-3)OCO2`, the Potency entry is “inactive”.

Consider `NC1(c2ccc(-c3nc4ccn5c(=O)[nH]nc5c4cc3-c3ccccc3)cc2)CCC1`, for which the Potency entry was “inactive”.

As to `CCCCc1nc2cc(/C=C/C(=O)NO)ccc2n1CCN(CC)CC`, the Potency was 0.769 µM (active).

For the molecule `Nc1ncnc2c1ncn2[C@@H]1O[C@H](CO)C[C@H]1O`, the Potency result is “inactive”.

Regarding `CCC1C(=O)N(C)c2cnc(Nc3ccc(C(=O)NC4CCC(N5CCN(CC6CC6)CC5)CC4)cc3OC)nc2N1C(C)C` (stereo unspecified), the Potency was 7.69 µM (active).

As for `O=c1[nH]c(=O)n([C@H]2C[C@H](O)[C@@H](CO)O2)cc1F`, the Potency result was “inactive”.

In the case of `CC(Oc1ccc2[nH]nc(/C=C/c3cnn(CCO)c3)c2c1)c1c(Cl)cncc1Cl` (stereo unspecified), the Potency result is “inactive”.

For the molecule `O=C(Nc1cn[nH]c1-c1nc2ccc(CN3CCOCC3)cc2[nH]1)NC1CC1`, the Potency result was “inactive”.

Consider `C[C@@H](Oc1cc(-c2cnn(C3CCNCC3)c2)cnc1N)c1c(Cl)ccc(F)c1Cl`, for which the Potency was 21.7 µM (active).

On to `CCOC(=O)C1=C(C)NC2=C(C(=O)CC(C)(C)C2)C1c1ccc(-c2ccccc2)cc1` (stereo unspecified), for which the Potency result is “inactive”.

For the molecule `CC(C)CC(=O)Nc1n[nH]c2c1CN(C(=O)C1CCN(C)CC1)C2(C)C`, the Potency result was “inactive”.

Turning to `Cc1ccc(C(=O)Nc2ccc(CN3CCN(C)CC3)c(C(F)(F)F)c2)cc1C#Cc1cnc2[nH]ncc2c1`, the Potency was 1.72 µM (active).

As for `COc1cccc2c1C(=O)c1c(O)c3c(c(O)c1C2=O)C[C@@](O)(C(=O)CO)C[C@@H]3O[C@H]1C[C@H](N)[C@H](O[C@@H]2CCCCO2)[C@H](C)O1`, the Potency is 7.69 µM (active).

As to `O=C(CCCCCCC(=O)Nc1ccccc1)NO`, the Potency was 2.17 µM (active).

Take `Cc1c(C)n(Cc2ccc(-c3ccccc3C(=O)O)cc2)c2ccc(C(=O)N[C@@H](C)c3ccc([N+](=O)[O-])cc3)cc12`: the Potency entry is “inactive”.

On to `COc1cc(-c2nn(C3CCC(N4CCN(C(C)=O)CC4)CC3)c3ncnc(N)c23)ccc1NC(=O)c1cc2ccccc2n1C` (stereo unspecified), for which the Potency was 27.3 µM (active).

Regarding `C[C@]12CCC(=O)C=C1[C@@H]1C[C@@H]1[C@H]1[C@@H]3[C@@H]4C[C@@H]4[C@@]4(CCC(=O)O4)[C@@]3(C)CC[C@@H]12`, the Potency result was “inactive”.

As to `Cc1cc(C2CCCCC2)n(O)c(=O)c1`, the Potency was 8.86 µM (active).

Turning to `O=C1Cc2cc(CCN3CCN(c4nsc5ccccc45)CC3)c(Cl)cc2N1`, the Potency result is “inactive”.

As for `CC(C)n1nc(-c2cc3cc(O)ccc3[nH]2)c2c(N)ncnc21`, the Potency was 7.69 µM (active).

In the case of `Nc1ccccc1NC(=O)c1ccc(CNc2nccc(-c3cccnc3)n2)cc1`, the Potency was 0.685 µM (active).

For `CN1C(=O)C(Cc2c[nH]c3ccccc23)NC1=S` (stereo unspecified), the Potency result is “inactive”.

`COc1cc2c(NC3CCN(C(C)C)CC3)nc(C3CCCCC3)nc2cc1OCCCN1CCCC1`: the Potency was 10.9 µM (active).

As for `CCN[C@H]1C[C@H](C)S(=O)(=O)c2sc(S(N)(=O)=O)cc21`, the Potency entry is “inactive”.

Take `COc1c(C)c2c(c(O)c1C/C=C(\C)CCC(=O)O)C(=O)OC2`: the Potency entry was “inactive”.
